Bioassay records (PubChem BioAssay)
CHX counter = counter-screen hit for Shiga toxin inhibitors, cycloheximide; cell reporter, cycloheximide protein synthesis inhibition counterscreen; max response, %; 12% of 300,000 active; in the data active = max response mostly above about 13%, no sharp cut-off; inactive = mostly below about 14%; also: read at 38.3 µM for the half of the compounds with a filed dose; 0% is about no effect
Pf growth 48h = inhibits P. falciparum growth in the first generation, 48 h; P. falciparum luciferase growth in erythrocytes, 48 h; Potency, µM (series often up to 28.7 µM), for the others: at the highest dose activity change, negative = inhibition, usual class: inhibitors; 5.9% of 310,000 active; also: potency is read from the fitted curve at half-maximal effect; % is scaled to controls: 0 for no effect and ±100 for the full control effect
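Firefly luciferase activity from engineered P. falciparum reports growth; inhibitors lower the luminescent signal. Cultures contained 2% hematocrit erythrocytes at 0.1% final parasitemia.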
Lassa entry inh = inhibitors of Lassa virus binding or cell entry; Lassa virus pseudotype entry inhibition, cell reporter; AID 540256; Potency, µM (titrated, usually from 37.9 µM), for inactives: at the highest dose activity change, negative = inhibition, hits mostly inhibitors; 1.2% of 300,000 active; calls by dose curve; tested in HEK293 cells; also: potency is read from the fitted curve at half-maximal effect; % is scaled to controls: 0 for no effect and ±100 for the full control effect; nearly all actives have a fitted effect of over 50% in size
Pf growth 96h = inhibits malaria parasite growth, 96 h; P. falciparum luciferase reporter growth, 96 h; Potency, µM (top dose mostly 28.7 µM), without a hit: at the top dose activity change, negative = inhibition, most hits filed as inhibitors; 6.9% of 320,000 active; AID 504834; also: potency is read from the fitted curve at half-maximal effect; % is scaled to controls: 0 for no effect and ±100 for the full control effect
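Parasite growth measured via integrated firefly luciferase reporter in P. falciparum. Infected erythrocytes at 2% hematocrit, 0.05% parasitemia final were treated 96 hours at 37 C under 5% CO2, and luminescence was read.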
Shiga toxin inh = Shiga toxin inhibition. Vero cells, Shiga toxin protein synthesis inhibition reporter. inhibition, % at 38.7 µM. 9.2% of 290,000 active. AID 2315; in the data active = inhibition mostly above about 28%, no sharp cut-off; inactive = mostly below about 43%; also: 0% is about no effect
Marburg entry inh = inhibitors of Marburg virus binding or cell entry; Marburg virus pseudotyped entry inhibition, cell reporter; Potency, µM (doses to about 37.8 µM), for the others: top-dose activity change, negative = inhibition, hits mostly inhibitors; 1.8% of 300,000 active; AID 540276; calls by dose curve; tested in HEK293 cells; also: potency is read from the fitted curve at half-maximal effect; % is scaled to controls: 0 for no effect and ±100 for the full control effect
* = called active by the depositor; [ ] = remark or other dose. Only some compounds are listed: those with a hit (about 19% of all), similar ones and a draw of the others. Unless noted, calls follow the shape of the dose curve; as a rule, active = well fitted inhibition curve with a large enough effect; inconclusive = small, poorly fitted or top-dose-only effect, or another doubt; inactive = no such curve, though single readings can be large or run the other way.

Clc1ccccc1OCc1nn[nH]n1 was read as CHX counter -0.4, Pf growth 48h 22.7%, Pf growth 96h -15.0% and Shiga toxin inh 4.7.
C=CCn1c(O)c(C(C)=NC(C)c2ccccc2)c(=O)[nH]c1=O (stereo not drawn) was read as CHX counter 2.7, Pf growth 48h -1.2%, Pf growth 96h -5.2% and Shiga toxin inh 5.7.
CN(N)c1nc2ccccc2nc1C(F)(F)F was read as CHX counter 2.7, Pf growth 48h 2.2%, Lassa entry inh 5.3%, Pf growth 96h 56.1%, Shiga toxin inh 8.2 and Marburg entry inh -4.0%[46.1 µM].
O=S(=O)(NCCc1cn2ccccc2n1)c1ccc(-c2ccccc2)cc1 was read as CHX counter -1.5, Pf growth 48h -22.6%, Pf growth 96h inconclusive and Shiga toxin inh -13.5.
Cc1ccc2c(c1)/C(=N/OS(=O)(=O)c1ccccc1)CCS2 was read as Lassa entry inh 14.3% and Marburg entry inh 5.2%.
For CC(C)(C)c1ccc(-c2nc(C=O)c3ccccn23)cc1 the results were CHX counter 38.9*, Pf growth 48h 71.9%, Lassa entry inh inconclusive, Pf growth 96h 69.7%, Shiga toxin inh 55.7 and Marburg entry inh inconclusive.
Screening COc1ccc2c(C)c(CCC(=O)NCc3cccc(Cl)c3)c(=O)oc2c1 returned Lassa entry inh 15.3%[46.1 µM] and Marburg entry inh 29.9%[46.1 µM].
`CC(C)CC(NC(=O)c1cccs1)c1nnc(SCc2ccc(Cl)c(Cl)c2)n1C` (stereo not drawn) gave CHX counter -2.7, Pf growth 48h 11.7µM*, Lassa entry inh -13.5%, Pf growth 96h inconclusive, Shiga toxin inh -11.8 and Marburg entry inh inconclusive.
`CN(C)C(/C=C/Nc1ccc(F)cc1F)=C(C#N)C#N` gave CHX counter 9.0, Pf growth 48h 9.8%, Lassa entry inh 0.4%, Pf growth 96h 17.0%, Shiga toxin inh -5.4 and Marburg entry inh 1.3%.
For COCCN1C(=O)C(CC(=O)Nc2ccccc2)SC1=Nc1ccc(OC)cc1 (stereo not drawn) the results were CHX counter -9.9, Lassa entry inh -3.1%, Pf growth 96h inconclusive, Shiga toxin inh -4.3 and Marburg entry inh -28.7%.
`COCC(=O)Nc1ccc(N2CCCC2)c(S(=O)(=O)Nc2ccccc2OC)c1` gave Pf growth 48h 2.62µM* and Pf growth 96h 5.22µM*.
Screening O=[N+]([O-])c1ccc(O)c(/C=N/Nc2ncnc3c2cnn3-c2ccccc2)c1 returned CHX counter -1.5, Pf growth 48h 1.17µM*, Pf growth 96h 0.522µM* and Shiga toxin inh -1.9.
Screening Brc1ccc(-c2nc(-c3ccncc3)no2)cc1 returned CHX counter 7.0, Pf growth 48h 94.1%, Pf growth 96h 5.3% and Shiga toxin inh 25.0.
Screening O=C(CSc1nnc(Cn2c(=O)sc3ccccc32)n1-c1ccccc1)N1CCOCC1 returned CHX counter 9.9, Pf growth 48h inconclusive, Lassa entry inh 0.3%, Pf growth 96h 41.8%, Shiga toxin inh 3.4 and Marburg entry inh 16.0%.
`COc1ccc(NC(=O)CSc2nnc(Cn3nnc4ccccc43)n2C)cc1` gave CHX counter 5.3, Pf growth 48h 8.2%, Lassa entry inh -3.1%, Shiga toxin inh -20.8 and Marburg entry inh -15.6%.
Screening COCCN(C(=O)CNC(=O)c1ccco1)C(C(=O)NC1CCCCC1)c1cccnc1 (stereo not drawn) returned CHX counter -2.2, Pf growth 48h 7.9%, Lassa entry inh 2.3%, Pf growth 96h 18.7%, Shiga toxin inh -2.7 and Marburg entry inh -1.9%[46.1 µM].
For CC(C)C(NC(=O)C1CCCCC1)C(=O)Nc1ccncc1 (stereo not drawn) the results were CHX counter -5.4, Pf growth 48h inconclusive, Lassa entry inh 12.4%, Pf growth 96h 94.9%, Shiga toxin inh -15.4 and Marburg entry inh -0.1%[46.1 µM].
`CCOc1ccc(N(CC(=O)Nc2ccc(C)c(C)c2)S(C)(=O)=O)cc1` gave CHX counter 78.0*, Pf growth 48h 121.7%, Lassa entry inh 7.8%, Pf growth 96h 9.8%, Shiga toxin inh 106.7* and Marburg entry inh 13.1%.
Screening OCCC1CN(Cc2cnn(-c3ccccc3Cl)c2)CCN1Cc1ccsc1 (stereo not drawn) returned CHX counter -1.7, Pf growth 48h -1.2%, Lassa entry inh 3.0%, Pf growth 96h 17.2%, Shiga toxin inh 34.9 and Marburg entry inh 4.6%[46.1 µM].
`Cc1nnc2sc(SCC(=O)N3CCCCC3)nn2c1=O` gave CHX counter 0.6, Pf growth 48h 2.62µM*, Lassa entry inh 25.1%[46.1 µM], Pf growth 96h 0.828µM*, Shiga toxin inh 15.7 and Marburg entry inh 6.1%[46.1 µM].
`C=CCOc1ccc(CN(C)CC(O)COc2cccc3ccccc23)cc1` (stereo not drawn) gave CHX counter -3.1, Pf growth 48h 10.4µM*, Lassa entry inh inconclusive, Pf growth 96h inconclusive, Shiga toxin inh -5.1 and Marburg entry inh inconclusive.
`CCCN(CCC)S(=O)(=O)c1ccc(C(=O)Nc2ccc(OCC(=O)N3CCOCC3)cc2)cc1` gave CHX counter -5.6, Pf growth 48h inconclusive, Lassa entry inh inconclusive, Shiga toxin inh 4.5 and Marburg entry inh 5.8%.
Screening CCCCc1nnc(NC(=O)c2ccccc2OCc2c(C)noc2C)s1 returned Pf growth 48h 9.28µM*, Lassa entry inh -3.5%, Pf growth 96h 0.928µM* and Marburg entry inh -8.5%.
Screening Cc1cc(-n2c(C)cc(C(=O)COc3cc(F)ccc3[N+](=O)[O-])c2C)no1 returned Pf growth 48h 9.28µM* and Pf growth 96h inconclusive.
`O=C(Nc1ccccc1)c1ccccc1N=Cc1cccc(O)c1` gave CHX counter 1.1, Pf growth 48h inconclusive, Lassa entry inh 24.8%[46.1 µM], Pf growth 96h 15.0%, Shiga toxin inh 6.8 and Marburg entry inh -24.2%.
CCc1nc(C)ccc1OCC(=O)N1CCc2c([nH]c3ccccc23)C1c1ccccn1 (stereo not drawn) was read as CHX counter 14.0, Pf growth 48h 1.8%, Pf growth 96h 7.8% and Shiga toxin inh 11.0.
Screening O=C(CC1C(=O)OCCN1Cc1ccccc1)Nc1cccc(C(F)(F)F)c1 (stereo not drawn) returned Lassa entry inh -0.3%[46.1 µM] and Marburg entry inh -2.6%[46.1 µM].
CCOc1ccc(C(=O)OC2CCCN(C)C2)cc1 (stereo not drawn) was read as CHX counter 9.7, Pf growth 48h -6.1%, Pf growth 96h 10.4µM* and Shiga toxin inh 37.1.
For CN1C(=O)c2c(sc3c2CCCC3)NC1c1ccccc1O (stereo not drawn) the results were CHX counter 18.9*, Pf growth 48h inconclusive, Pf growth 96h 3.9%, Shiga toxin inh 48.7* and Marburg entry inh 1.1%.
`CN1CCN(c2ccccc2NC(=O)c2ccc(-c3ccc(Cl)cc3Cl)o2)CC1` gave CHX counter -2.0, Lassa entry inh inconclusive, Pf growth 96h 4.15µM*, Shiga toxin inh -2.4 and Marburg entry inh inconclusive.
Screening CCOc1ccc(OCCNC(=O)c2cc(C3CC3)nc3c2cnn3C(C)C)cc1 returned Pf growth 48h 10.4µM*, Lassa entry inh -28.2%, Pf growth 96h inconclusive and Marburg entry inh inconclusive.
